# Test results reported in publication PMC10726135, “HNF4α isoforms regulate the circadian balance between carbohydrate and lipid metabolism in the liver”.
# Over roughly 18,000 sequences, “log2 normalized intensity” has its median near 0.39; the highest 2% begin near 6.6. For the sample, the highest values were picked, then their nearest neighbours and some sequences at random.
# Biological target: T1, HNF4alpha2 (COS-7 nuclear extract) (Homo sapiens, UniProt P41235 1-474)
# T1 sequence: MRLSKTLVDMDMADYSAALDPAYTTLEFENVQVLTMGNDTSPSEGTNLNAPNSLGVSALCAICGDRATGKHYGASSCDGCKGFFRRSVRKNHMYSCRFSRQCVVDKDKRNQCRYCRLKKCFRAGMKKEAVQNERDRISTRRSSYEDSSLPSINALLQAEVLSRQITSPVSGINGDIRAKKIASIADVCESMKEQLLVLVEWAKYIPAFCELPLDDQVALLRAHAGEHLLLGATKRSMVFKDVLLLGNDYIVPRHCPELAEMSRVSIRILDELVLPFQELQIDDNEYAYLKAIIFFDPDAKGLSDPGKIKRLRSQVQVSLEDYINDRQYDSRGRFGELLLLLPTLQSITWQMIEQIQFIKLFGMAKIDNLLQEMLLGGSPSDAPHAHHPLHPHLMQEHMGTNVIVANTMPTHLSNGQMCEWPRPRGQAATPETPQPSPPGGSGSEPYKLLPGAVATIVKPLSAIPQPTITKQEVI
# Assay: protein-binding microarray; COS-7 nuclear extract on double-stranded Agilent 4x180k PBM; binding buffer, salt, pH and temperature not given in the material; high values mean tight binding
# Settings: chain copies: 2; label: 3' end of strand 1 on the slide; dsDNA, one strand shown
# In short: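 A human HNF4α isoform was expressed in COS-7 cells by transient CaPO4 transfection, and nuclear extracts were prepared. These were applied to a custom Agilent SurePrint G3 4x180k array carrying ~44,000 test sequences in quadruplicate as double-stranded ~60-nt oligonucleotides, and an Agilent G2565CA scanner imaged bound HNF4α at 2-µm resolution. The background-corrected, normalized gProcessedSignal from Agilent software was used as the binding signal.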
row,Sequence,binding signal [log2 normalized intensity]
1,CGAGCATGGCCGCTCCGCGAGGTGAGCCATGCCTAGGGAGATTAGAGTATCGGTCGA,0.717
2,GCATTCCACCAAATCTTACCTAAGGAAGTTGCCTAGGGAGATTAGAGTATCGGTCGA,-0.954
3,TAATTGCCCTTTGCCCTTTGCCCAACCCTCGCCTAGGGAGATTAGAGTATCGGTCGA,7.02
4,CAAACAGACCTCCCCCAACTTACTTAGTGGGCCTAGGGAGATTAGAGTATCGGTCGA,1.85
5,GAGTGGACTTTGGCTTATGCAAATGTTATGGCCTAGGGAGATTAGAGTATCGGTCGA,4.25
6,GTGGACTTTGTCCTGTGGGCTGTAAAAATCGCCTAGGGAGATTAGAGTATCGGTCGA,5.03
7,CTTGACCTTTGATCCAGGCTCAGTGGGCGTGCCTAGGGAGATTAGAGTATCGGTCGA,4.91
8,TTTGGTGAGGCCCCAGTGTCAATTCTCATTGCCTAGGGAGATTAGAGTATCGGTCGA,1.82
9,AAATCCCCGCCTTTGACACAGGCGACCTTCGCCTAGGGAGATTAGAGTATCGGTCGA,3.94
10,GGTGGACTTTGTAGCTCAAACAGTCTAAAAGCCTAGGGAGATTAGAGTATCGGTCGA,2.3
11,GAGAAAAAGTCAACACTTAGGGTGGATACTGCCTAGGGAGATTAGAGTATCGGTCGA,-0.81
12,ACAAGCAACCCTCCTCCCTTTGGCCATGAAGCCTAGGGAGATTAGAGTATCGGTCGA,1.54
13,TTAGGATGACCTTTAGATTCTTACAGGCAAGCCTAGGGAGATTAGAGTATCGGTCGA,3.63
14,CCCCCAGTGGAATGTGCCCTTTGACCTCTCGCCTAGGGAGATTAGAGTATCGGTCGA,9.72
15,CAGTTATCAGACAGAGGAATTCAGCAGGATGCCTAGGGAGATTAGAGTATCGGTCGA,-0.611
16,CTCCAGGGCACTGCCCTTTGGAACCTGCCCGCCTAGGGAGATTAGAGTATCGGTCGA,5.54
17,CTCCCTTTGATGCGGTCAGAGTTCATTTGGGCCTAGGGAGATTAGAGTATCGGTCGA,3.48
18,TCAGGAGTGATGCCAGAAGATTAGTGATGGGCCTAGGGAGATTAGAGTATCGGTCGA,-0.625
19,AGGCCCCAGCCACGCCCTCTAACCCAGGTTGCCTAGGGAGATTAGAGTATCGGTCGA,3.08
20,CTTCTGCCCCCGCAGACCCAGTCTTAGGGAGCCTAGGGAGATTAGAGTATCGGTCGA,4.14
21,AGGGATTGTTTAGGTACAAAGTCCATTGGAGCCTAGGGAGATTAGAGTATCGGTCGA,7.7
22,AAGAAAAGCCTTGTGGCAGTGAGAACAGGTGCCTAGGGAGATTAGAGTATCGGTCGA,0.143

row,Sequence,binding signal [log2 normalized intensity]
1,ATTCCTATCGCCCTTCTGTCAAGTCCAAAGGCCTAGGGAGATTAGAGTATCGGTCGA,-0.648
2,GAGACCCATTTTGGACTTTGACCTCCAAAAGCCTAGGGAGATTAGAGTATCGGTCGA,10.7
3,ATGACCTCTTTTAGTAACTGACTTTAACTTGCCTAGGGAGATTAGAGTATCGGTCGA,1.5
4,CCATGGTAAGAACTACAGTTGACCTTTGAAGCCTAGGGAGATTAGAGTATCGGTCGA,7.38
5,ACTTTGGACCTTTGTGTGTGTGTGTGTGTGGCCTAGGGAGATTAGAGTATCGGTCGA,3.6
6,GAAGGAGAGAGAGGGAGAGTGGCCTTTGGAGCCTAGGGAGATTAGAGTATCGGTCGA,2.89
7,AGAAGGAAAAGGCCTGACCTTTGCCCTCTGGCCTAGGGAGATTAGAGTATCGGTCGA,10.1
8,TCACCCTCTCCACCCCCATGCAAGTTCCCAGCCTAGGGAGATTAGAGTATCGGTCGA,5.26
9,ATGTGGTCCTAAGACTAACCTTTGACCATCGCCTAGGGAGATTAGAGTATCGGTCGA,7.45
10,CTCATTCCTATTCGGTGCTGACCTTTGTTCGCCTAGGGAGATTAGAGTATCGGTCGA,7.77
11,TTGCACTGCTCAGGGTGGGGTCTCGCTGCTGCCTAGGGAGATTAGAGTATCGGTCGA,-0.755
12,CCTTGGGTCTGTAATCTCACAACTCAGAAGGCCTAGGGAGATTAGAGTATCGGTCGA,0.23
13,GCTGTCTACTCTGGGGGTCAGCAATGGTAAGCCTAGGGAGATTAGAGTATCGGTCGA,1.8
14,TCTGCAAACACCCCTCCCCCACACAGACAAGCCTAGGGAGATTAGAGTATCGGTCGA,5.01
15,CATCTTTGAGCTGGATGACCTTTGTCCTGGGCCTAGGGAGATTAGAGTATCGGTCGA,8.57
16,GTCTAATTGTGCTGAGAGAGTCCTTGTTTGGCCTAGGGAGATTAGAGTATCGGTCGA,1.63
17,CTGTGCTTTGTTTACTTAACCTTTGATCATGCCTAGGGAGATTAGAGTATCGGTCGA,7.05
18,GTTCAATGCTTCAGTGAGCCTTGACCTTCAGCCTAGGGAGATTAGAGTATCGGTCGA,4.09
19,TGAGCAGGCAGTGTCACAGAAATCATGTAGGCCTAGGGAGATTAGAGTATCGGTCGA,0.722
20,CTTTGTGGCAGGAGGAGCTGTTTGACATCCGCCTAGGGAGATTAGAGTATCGGTCGA,0.0869
21,TGCCTGCAGGAGAGAGCAAAGTCCACGCATGCCTAGGGAGATTAGAGTATCGGTCGA,6.29
22,ATCTCAAATAGCTGGGTCTCACTCTGACCCGCCTAGGGAGATTAGAGTATCGGTCGA,3.32

row,Sequence,binding signal [log2 normalized intensity]
1,ACCTTTGCCCTTGACTTTTTGTGGGGGCAGGCCTAGGGAGATTAGAGTATCGGTCGA,2.38
2,AGAGAGTTCTATGGGATGACCTTTGAGCAAGCCTAGGGAGATTAGAGTATCGGTCGA,6.93
3,CAATGACCTTTGACCCTTCTCTGGGAGAAAGCCTAGGGAGATTAGAGTATCGGTCGA,8.21
4,CACAAAAAGGCTGTCACACTTGCCCTTTGCGCCTAGGGAGATTAGAGTATCGGTCGA,4.82
5,ATGCTAAAGTCTACATTCTAGATGACCCCTGCCTAGGGAGATTAGAGTATCGGTCGA,5.66
6,ATGGCCAGCCTTTGGACTTTGAACTGCAACGCCTAGGGAGATTAGAGTATCGGTCGA,9.66
7,CGGTGAGGGATTGTTTAGGTACAAAGTCCAGCCTAGGGAGATTAGAGTATCGGTCGA,8.35
8,TGGACATTGGCCCTTTGACCTTTAATCAAGGCCTAGGGAGATTAGAGTATCGGTCGA,6.47
9,AGCCTCTCACAGTAGCCCAGGTCCTTTGGTGCCTAGGGAGATTAGAGTATCGGTCGA,0.178
10,GATAAGCGTATTTCAACCTTTGATCTATAAGCCTAGGGAGATTAGAGTATCGGTCGA,5.94
11,AGGGACTTTGATCTTCTTACCCCTTTGCTGGCCTAGGGAGATTAGAGTATCGGTCGA,2.86
12,CTGCCAAAGTTCAGCCTTGGGGCCATTCCAGCCTAGGGAGATTAGAGTATCGGTCGA,0.325
13,CTCTTTTCTTTGTACCGTATTTCAGACCACGCCTAGGGAGATTAGAGTATCGGTCGA,2.19
14,CAGCCTTTGGACTTTGAACTGCAACATCAGGCCTAGGGAGATTAGAGTATCGGTCGA,8.26
15,ACCAAGGGTCATGCTGGTCTCCTTGCCCCAGCCTAGGGAGATTAGAGTATCGGTCGA,1.74
16,GAGGGTGGGTTCAAAGGTCAGAAAAAGCTGGCCTAGGGAGATTAGAGTATCGGTCGA,6.66
17,GCTAGTAAGGAGCTGAGTCATAGTGGACTTGCCTAGGGAGATTAGAGTATCGGTCGA,3.44
18,TAGTAGGGTCAAAGTCTGGATCCGTTAACAGCCTAGGGAGATTAGAGTATCGGTCGA,4.3
19,ACCAGCGTAATTCTGGCTCTTTGAGTGGTTGCCTAGGGAGATTAGAGTATCGGTCGA,0.76
20,AATTCTCATGGAGGACTTTGGCCTTTTGTGGCCTAGGGAGATTAGAGTATCGGTCGA,5.77
21,CTCTGAGATTCGGTGAGGGATTGTTTAGGTGCCTAGGGAGATTAGAGTATCGGTCGA,0.957
22,CTTTGCCCCCAGCCTCTCACAGTAGCCCAGGCCTAGGGAGATTAGAGTATCGGTCGA,4.6

row,Sequence,binding signal [log2 normalized intensity]
1,ACACCAGGCCCTCGGCATCATGCCCTTTGGGCCTAGGGAGATTAGAGTATCGGTCGA,3.91
2,TCCTGATCTTTGACCTGGAGCATGACCCTTGCCTAGGGAGATTAGAGTATCGGTCGA,4.86
3,GGTCAACACAATCTGATAGTTGATTGATTGGCCTAGGGAGATTAGAGTATCGGTCGA,0.627
4,AGGTACAAACATACTTAGGATTTTTGTGCCGCCTAGGGAGATTAGAGTATCGGTCGA,0.442
5,GTGCTCTGGGTCTGTCCTTTGTGTTTATGGGCCTAGGGAGATTAGAGTATCGGTCGA,2.66
6,TATTCAAACAGAGGACAGTTGTGTTTGTTGGCCTAGGGAGATTAGAGTATCGGTCGA,1.96
7,CCAAAGTCCAAAGTCCAGTCTTATCTGAGAGCCTAGGGAGATTAGAGTATCGGTCGA,7.12
8,TTAAATCCTATCCTAGGGTTAAAGTCTACAGCCTAGGGAGATTAGAGTATCGGTCGA,4.31
9,GGGCCATGACCTTTACCCCCATTTGGTAATGCCTAGGGAGATTAGAGTATCGGTCGA,6.29
10,GACCATGTGATGTGAAGAGTGTGGACTTTCGCCTAGGGAGATTAGAGTATCGGTCGA,4.26
11,ACTTTAACCTTTAGATTACTAGGAATTGATGCCTAGGGAGATTAGAGTATCGGTCGA,0.914
12,GAGACTTTGGACTTTGGACTTGGGACTTTCGCCTAGGGAGATTAGAGTATCGGTCGA,9.27
13,CCTTTCCCCGCCCCGCGTCCGTGCACCCTTGCCTAGGGAGATTAGAGTATCGGTCGA,4.42
14,TATGAGAGAGAGAGAGAGGTGGGCAAAGGTGCCTAGGGAGATTAGAGTATCGGTCGA,1.53
15,ATCCTTATCTTGTAGAAAAGTGCATGGATTGCCTAGGGAGATTAGAGTATCGGTCGA,0.836
16,GGCATTCTGACCTTTGTCTCCAGGCAAACTGCCTAGGGAGATTAGAGTATCGGTCGA,4.88
17,CTCCTGGACTTTGGTCTCATGGGCCTAAACGCCTAGGGAGATTAGAGTATCGGTCGA,4.65
18,TCATCGCACCGGCAGGGGAGAACTTCCTCCGCCTAGGGAGATTAGAGTATCGGTCGA,-0.988
19,GGCTTGTACCTTGACCTTCTCTGTTAACCCGCCTAGGGAGATTAGAGTATCGGTCGA,4.27
